Test results reported in PMC7862700, “An all-to-all approach to the identification of sequence-specific readers for epigenetic DNA modifications on cytosine”.

Experiments:
Assay in all cases: DAPPL (digital affinity profiling via proximity ligation, sequencing); 10 mM Tris-HCl pH 7.5, 50 mM NaCl, 1 mM DTT, 4% glycerol, room temperature, 30 min; GST-TFs on glutathione beads, 16-mer random dsDNA library, 0.1% formaldehyde crosslink after washing; high values mean tight binding
Settings in all cases: protein: recombinant; tags: N-terminal GST; dsDNA, one strand shown
FLI1 = molecular target: T1, FLI1 (Homo sapiens, UniProt Q01543 1-452)
T1 sequence: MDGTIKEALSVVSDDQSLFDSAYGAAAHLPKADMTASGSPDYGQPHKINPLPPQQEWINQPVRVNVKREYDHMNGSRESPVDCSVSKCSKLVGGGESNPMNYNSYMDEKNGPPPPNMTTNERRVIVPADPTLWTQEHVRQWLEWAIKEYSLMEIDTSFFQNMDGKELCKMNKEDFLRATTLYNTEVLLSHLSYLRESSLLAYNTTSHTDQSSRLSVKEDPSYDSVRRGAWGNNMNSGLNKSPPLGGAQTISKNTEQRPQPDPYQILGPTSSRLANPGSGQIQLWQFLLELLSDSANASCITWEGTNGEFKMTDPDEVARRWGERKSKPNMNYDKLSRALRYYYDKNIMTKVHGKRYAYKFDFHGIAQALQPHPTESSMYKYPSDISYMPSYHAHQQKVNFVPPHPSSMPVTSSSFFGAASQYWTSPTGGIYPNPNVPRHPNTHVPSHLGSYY
Procedure, shortened: (§1)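 Binding signal is defined as a hexamer's read frequency for one factor over its frequency for the tag-only sample. To obtain reads, GST-fused human transcription factors were expressed in yeast, captured on glutathione beads, barcoded with DNA and pooled with that sample. Pools met 200 nmole of a 16-mer random double-stranded DNA library in Tris/NaCl/DTT/glycerol buffer for 30 min at room temperature before washing, 0.1% formaldehyde crosslinking, proximity ligation (BsaI/T4 ligase, 1 h, 37 °C), PCR and Illumina NextSeq500 sequencing.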

ELK1 = molecular target: T2, ELK1 (Homo sapiens, UniProt P19419 1-428)
T2 sequence: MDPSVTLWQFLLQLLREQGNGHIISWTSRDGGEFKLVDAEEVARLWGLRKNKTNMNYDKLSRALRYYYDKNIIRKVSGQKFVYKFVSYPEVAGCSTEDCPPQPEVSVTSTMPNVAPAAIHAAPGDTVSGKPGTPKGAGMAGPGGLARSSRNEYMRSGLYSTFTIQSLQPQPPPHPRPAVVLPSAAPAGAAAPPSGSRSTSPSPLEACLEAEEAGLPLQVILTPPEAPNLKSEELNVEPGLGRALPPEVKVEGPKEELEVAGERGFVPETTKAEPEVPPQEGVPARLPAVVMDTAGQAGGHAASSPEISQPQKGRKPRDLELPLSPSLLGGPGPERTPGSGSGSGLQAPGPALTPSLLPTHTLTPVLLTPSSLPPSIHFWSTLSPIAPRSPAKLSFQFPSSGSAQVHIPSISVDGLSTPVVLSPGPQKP
Procedure, shortened: as §1

ERG = molecular target: T3, ERG (Homo sapiens, UniProt P11308 1-479)
T3 sequence: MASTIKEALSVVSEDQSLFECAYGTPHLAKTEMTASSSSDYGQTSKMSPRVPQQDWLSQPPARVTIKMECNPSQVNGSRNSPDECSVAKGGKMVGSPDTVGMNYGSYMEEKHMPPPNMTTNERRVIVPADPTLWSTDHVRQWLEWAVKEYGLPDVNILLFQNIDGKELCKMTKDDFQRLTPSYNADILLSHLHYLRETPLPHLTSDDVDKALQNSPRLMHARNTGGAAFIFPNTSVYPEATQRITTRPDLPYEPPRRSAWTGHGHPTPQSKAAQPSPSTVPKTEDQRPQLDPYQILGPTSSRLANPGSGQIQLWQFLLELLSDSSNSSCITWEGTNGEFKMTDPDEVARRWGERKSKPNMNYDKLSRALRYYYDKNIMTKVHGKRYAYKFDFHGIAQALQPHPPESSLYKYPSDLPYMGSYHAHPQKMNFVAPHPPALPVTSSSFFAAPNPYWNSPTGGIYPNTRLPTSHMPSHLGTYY
Procedure, shortened: as §1

ELF1 = ELF1 (Homo sapiens, UniProt P32519 1-619)
Procedure, shortened: as §1

EHF = molecular target: T4, EHF (Homo sapiens, UniProt Q9NZC4 1-300)
T4 sequence: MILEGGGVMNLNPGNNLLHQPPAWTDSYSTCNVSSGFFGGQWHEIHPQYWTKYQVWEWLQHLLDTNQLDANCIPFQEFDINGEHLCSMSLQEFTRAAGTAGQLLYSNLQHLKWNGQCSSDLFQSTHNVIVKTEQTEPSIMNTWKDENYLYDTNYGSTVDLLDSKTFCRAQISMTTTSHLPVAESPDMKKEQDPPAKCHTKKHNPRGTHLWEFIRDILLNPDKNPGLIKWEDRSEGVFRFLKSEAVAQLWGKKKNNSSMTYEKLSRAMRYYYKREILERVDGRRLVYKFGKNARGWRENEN
Procedure, shortened: as §1

SPI1 = SPI1 (Homo sapiens, UniProt P17947 1-270)
Procedure, shortened: as §1

SPIB = SPIB (Homo sapiens, UniProt Q01892 1-262)
Procedure, shortened: as §1

ETV5 = ETV5 (Homo sapiens, UniProt P41161 1-510)
Procedure, shortened: as §1

ELF4 = ELF4 (Homo sapiens, UniProt Q99607 1-663)
Procedure, shortened: as §1

ETV2 = molecular target: T5, ETV2 (Homo sapiens, UniProt O00321 1-342)
T5 sequence: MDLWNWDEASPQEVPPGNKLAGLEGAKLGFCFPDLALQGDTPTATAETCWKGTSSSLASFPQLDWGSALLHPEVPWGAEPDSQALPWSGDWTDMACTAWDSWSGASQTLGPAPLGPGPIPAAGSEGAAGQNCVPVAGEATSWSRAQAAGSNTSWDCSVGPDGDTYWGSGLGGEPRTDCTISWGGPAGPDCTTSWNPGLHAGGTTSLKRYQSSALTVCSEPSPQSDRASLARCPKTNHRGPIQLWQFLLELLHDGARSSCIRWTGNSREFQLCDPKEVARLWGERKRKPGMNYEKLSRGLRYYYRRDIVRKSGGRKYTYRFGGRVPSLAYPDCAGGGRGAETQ
Procedure, shortened: as §1

ETV1 = ETV1 (Homo sapiens, UniProt P50549 1-477)
Procedure, shortened: as §1

ERF = molecular target: T6, ERF (Homo sapiens, UniProt P50548 1-548)
T6 sequence: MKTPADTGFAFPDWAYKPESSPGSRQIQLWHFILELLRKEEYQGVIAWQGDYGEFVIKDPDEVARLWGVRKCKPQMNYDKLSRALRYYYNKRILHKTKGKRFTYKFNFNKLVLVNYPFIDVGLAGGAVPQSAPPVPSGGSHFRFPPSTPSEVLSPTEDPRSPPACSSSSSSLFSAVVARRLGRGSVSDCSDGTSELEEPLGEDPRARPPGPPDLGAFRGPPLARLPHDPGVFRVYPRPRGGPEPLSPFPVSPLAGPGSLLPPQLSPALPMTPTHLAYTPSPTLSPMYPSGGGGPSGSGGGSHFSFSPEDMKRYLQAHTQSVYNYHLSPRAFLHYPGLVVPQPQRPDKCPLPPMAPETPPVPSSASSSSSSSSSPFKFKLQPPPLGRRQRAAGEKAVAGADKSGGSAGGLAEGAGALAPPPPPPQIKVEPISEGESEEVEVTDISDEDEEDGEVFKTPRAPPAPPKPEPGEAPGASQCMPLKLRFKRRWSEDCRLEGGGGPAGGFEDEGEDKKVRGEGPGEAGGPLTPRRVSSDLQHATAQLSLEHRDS
Procedure, shortened: as §1

ETV3L = molecular target: T7, ETV3L (Homo sapiens, UniProt Q6ZN32 1-361)
T7 sequence: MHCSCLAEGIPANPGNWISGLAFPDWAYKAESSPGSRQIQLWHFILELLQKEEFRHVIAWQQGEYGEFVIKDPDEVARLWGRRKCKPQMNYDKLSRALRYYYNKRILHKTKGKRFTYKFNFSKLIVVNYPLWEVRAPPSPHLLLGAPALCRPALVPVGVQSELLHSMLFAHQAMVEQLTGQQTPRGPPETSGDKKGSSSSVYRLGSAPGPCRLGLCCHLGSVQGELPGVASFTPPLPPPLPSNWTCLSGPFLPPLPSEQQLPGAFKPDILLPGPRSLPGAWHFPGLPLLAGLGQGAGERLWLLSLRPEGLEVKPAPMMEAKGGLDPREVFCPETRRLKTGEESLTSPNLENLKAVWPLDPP
Procedure, shortened: as §1

ETS2 = molecular target: T8, ETS2 (Homo sapiens, UniProt P15036 1-469)
T8 sequence: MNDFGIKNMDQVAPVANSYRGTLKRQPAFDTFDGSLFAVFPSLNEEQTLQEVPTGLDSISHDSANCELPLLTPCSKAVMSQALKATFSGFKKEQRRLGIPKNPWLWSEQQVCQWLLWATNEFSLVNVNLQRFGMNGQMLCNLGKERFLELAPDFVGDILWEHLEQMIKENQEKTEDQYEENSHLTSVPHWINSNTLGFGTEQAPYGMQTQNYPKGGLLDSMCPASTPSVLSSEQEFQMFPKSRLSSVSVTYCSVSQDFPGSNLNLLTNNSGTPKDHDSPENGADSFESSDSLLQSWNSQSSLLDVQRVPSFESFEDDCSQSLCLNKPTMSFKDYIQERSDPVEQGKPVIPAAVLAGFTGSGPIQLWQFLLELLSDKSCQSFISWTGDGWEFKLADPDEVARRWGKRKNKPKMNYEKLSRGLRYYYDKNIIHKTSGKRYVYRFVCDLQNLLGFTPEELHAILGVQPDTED
Procedure, shortened: as §1

ETV7 = molecular target: T9, ETV7 (Homo sapiens, UniProt Q9Y603 1-341)
T9 sequence: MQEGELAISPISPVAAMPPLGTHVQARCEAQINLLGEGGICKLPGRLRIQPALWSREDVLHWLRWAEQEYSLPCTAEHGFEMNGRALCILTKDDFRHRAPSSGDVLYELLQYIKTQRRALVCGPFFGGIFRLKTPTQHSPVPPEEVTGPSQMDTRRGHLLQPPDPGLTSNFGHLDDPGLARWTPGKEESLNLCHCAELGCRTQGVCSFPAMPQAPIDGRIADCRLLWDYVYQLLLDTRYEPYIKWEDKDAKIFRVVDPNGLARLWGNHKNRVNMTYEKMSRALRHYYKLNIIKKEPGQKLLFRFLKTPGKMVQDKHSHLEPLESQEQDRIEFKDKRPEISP
Procedure, shortened: as §1

ETV3 = molecular target: T10, ETV3 (Homo sapiens, UniProt P41162-2 1-143)
T10 sequence: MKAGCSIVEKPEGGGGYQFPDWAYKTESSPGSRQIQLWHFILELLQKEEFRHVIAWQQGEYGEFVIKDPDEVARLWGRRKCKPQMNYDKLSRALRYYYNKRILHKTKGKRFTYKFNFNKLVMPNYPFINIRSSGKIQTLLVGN
Procedure, shortened: as §1

ETV6 = ETV6 (Homo sapiens, UniProt P41212 1-452)
Procedure, shortened: as §1

ETV5, sequence (P41161 whole entry): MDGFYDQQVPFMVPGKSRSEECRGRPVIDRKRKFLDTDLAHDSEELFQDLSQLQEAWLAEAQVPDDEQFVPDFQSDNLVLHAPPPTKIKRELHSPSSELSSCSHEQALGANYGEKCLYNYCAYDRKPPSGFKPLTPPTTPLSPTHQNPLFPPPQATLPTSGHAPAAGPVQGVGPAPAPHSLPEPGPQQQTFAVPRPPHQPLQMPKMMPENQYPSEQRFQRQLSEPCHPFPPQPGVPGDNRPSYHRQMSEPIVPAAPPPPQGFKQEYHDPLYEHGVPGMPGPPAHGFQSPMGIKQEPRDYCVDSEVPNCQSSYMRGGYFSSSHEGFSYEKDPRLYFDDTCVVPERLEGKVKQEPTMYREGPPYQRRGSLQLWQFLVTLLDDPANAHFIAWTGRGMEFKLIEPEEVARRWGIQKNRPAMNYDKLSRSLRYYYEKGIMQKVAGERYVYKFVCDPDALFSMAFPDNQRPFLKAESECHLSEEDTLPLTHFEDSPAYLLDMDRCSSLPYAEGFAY
ETV1, sequence (P50549 whole entry): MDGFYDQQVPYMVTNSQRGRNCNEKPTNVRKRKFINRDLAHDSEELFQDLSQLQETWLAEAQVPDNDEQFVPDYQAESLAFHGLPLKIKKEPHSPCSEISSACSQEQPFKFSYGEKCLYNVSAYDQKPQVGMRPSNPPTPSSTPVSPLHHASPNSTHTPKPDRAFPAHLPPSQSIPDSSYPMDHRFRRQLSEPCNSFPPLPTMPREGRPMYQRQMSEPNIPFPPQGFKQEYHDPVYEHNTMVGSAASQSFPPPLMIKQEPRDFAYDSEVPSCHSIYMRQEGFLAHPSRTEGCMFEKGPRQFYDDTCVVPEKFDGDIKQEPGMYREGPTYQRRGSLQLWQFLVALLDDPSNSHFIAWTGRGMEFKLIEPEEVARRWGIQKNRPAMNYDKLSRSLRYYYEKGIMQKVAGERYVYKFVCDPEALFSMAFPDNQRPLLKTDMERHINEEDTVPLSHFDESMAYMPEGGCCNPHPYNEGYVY
ELF1, sequence (P32519 whole entry): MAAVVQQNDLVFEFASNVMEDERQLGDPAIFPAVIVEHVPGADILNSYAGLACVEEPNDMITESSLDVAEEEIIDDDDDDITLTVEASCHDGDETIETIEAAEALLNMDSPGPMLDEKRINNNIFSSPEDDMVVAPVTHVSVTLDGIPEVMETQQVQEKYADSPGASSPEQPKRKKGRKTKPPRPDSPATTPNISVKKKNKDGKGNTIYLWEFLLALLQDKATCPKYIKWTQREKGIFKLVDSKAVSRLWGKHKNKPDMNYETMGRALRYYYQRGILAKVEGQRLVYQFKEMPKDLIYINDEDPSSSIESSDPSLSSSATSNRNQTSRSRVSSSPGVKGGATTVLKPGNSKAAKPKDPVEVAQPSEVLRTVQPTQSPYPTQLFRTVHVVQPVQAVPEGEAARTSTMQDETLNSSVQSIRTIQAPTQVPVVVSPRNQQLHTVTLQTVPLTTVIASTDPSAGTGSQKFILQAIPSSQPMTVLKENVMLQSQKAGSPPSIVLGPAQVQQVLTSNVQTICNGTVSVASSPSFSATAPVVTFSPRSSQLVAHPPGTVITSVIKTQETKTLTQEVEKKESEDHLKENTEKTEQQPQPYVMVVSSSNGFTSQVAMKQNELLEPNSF
ETV6, sequence (P41212 whole entry): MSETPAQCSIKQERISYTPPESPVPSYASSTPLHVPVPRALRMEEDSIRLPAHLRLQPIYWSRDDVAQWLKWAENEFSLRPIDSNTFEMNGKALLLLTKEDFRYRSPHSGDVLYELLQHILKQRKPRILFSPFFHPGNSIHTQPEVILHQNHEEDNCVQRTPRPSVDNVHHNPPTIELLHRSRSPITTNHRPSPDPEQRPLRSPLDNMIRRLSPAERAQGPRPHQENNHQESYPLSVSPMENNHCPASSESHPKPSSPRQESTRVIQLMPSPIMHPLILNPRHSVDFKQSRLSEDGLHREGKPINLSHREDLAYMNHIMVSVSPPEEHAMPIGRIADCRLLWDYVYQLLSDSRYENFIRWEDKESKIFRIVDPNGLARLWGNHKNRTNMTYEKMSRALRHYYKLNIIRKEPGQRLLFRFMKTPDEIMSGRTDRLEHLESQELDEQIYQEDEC
ELF4, sequence (Q99607 whole entry): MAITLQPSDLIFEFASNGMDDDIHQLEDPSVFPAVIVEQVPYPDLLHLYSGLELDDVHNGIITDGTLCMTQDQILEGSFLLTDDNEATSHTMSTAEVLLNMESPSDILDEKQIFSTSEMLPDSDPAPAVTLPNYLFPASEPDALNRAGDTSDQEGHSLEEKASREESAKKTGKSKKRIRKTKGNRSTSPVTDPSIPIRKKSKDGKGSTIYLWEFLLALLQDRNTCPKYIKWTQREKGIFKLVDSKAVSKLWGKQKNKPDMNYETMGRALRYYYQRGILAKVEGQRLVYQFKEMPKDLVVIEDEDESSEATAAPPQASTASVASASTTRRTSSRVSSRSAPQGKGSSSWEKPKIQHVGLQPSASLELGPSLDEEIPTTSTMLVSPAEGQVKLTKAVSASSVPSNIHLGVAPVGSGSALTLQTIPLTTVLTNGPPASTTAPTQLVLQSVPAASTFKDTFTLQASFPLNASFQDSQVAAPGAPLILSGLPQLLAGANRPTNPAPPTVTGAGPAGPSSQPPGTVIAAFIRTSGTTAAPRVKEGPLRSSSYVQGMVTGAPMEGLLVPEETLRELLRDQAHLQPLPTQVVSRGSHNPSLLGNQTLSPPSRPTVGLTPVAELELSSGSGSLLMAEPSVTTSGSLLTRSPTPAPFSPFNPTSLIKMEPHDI
SPIB, sequence (Q01892 whole entry): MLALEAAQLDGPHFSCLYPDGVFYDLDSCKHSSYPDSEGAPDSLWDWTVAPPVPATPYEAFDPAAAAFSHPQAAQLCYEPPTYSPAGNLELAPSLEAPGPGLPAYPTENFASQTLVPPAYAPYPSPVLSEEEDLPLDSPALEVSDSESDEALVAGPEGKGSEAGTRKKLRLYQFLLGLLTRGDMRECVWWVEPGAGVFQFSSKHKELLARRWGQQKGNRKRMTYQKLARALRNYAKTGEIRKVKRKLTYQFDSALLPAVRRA

Sequence: CATGTT
- binding signal (FLI1): 1.05 fold enrichment (6-mer frequency, TF over GST control)
- binding signal (ELK1): 1.07 fold enrichment (6-mer frequency, TF over GST control)
- binding signal (ERG): 1.04 fold enrichment (6-mer frequency, TF over GST control)
- binding signal (ELF1): 1.06 fold enrichment (6-mer frequency, TF over GST control)
- binding signal (EHF): 1.03 fold enrichment (6-mer frequency, TF over GST control)
- binding signal (SPI1): 1.04 fold enrichment (6-mer frequency, TF over GST control)
- binding signal (SPIB): 1.03 fold enrichment (6-mer frequency, TF over GST control)
- binding signal (ETV5): 1.03 fold enrichment (6-mer frequency, TF over GST control)
- binding signal (ELF4): 1.05 fold enrichment (6-mer frequency, TF over GST control)
- binding signal (ETV2): 1.11 fold enrichment (6-mer frequency, TF over GST control)
- binding signal (ETV1): 1.15 fold enrichment (6-mer frequency, TF over GST control)
- binding signal (ERF): 1.05 fold enrichment (6-mer frequency, TF over GST control)
- binding signal (ETV3L): 1.06 fold enrichment (6-mer frequency, TF over GST control)
- binding signal (ETS2): 1.01 fold enrichment (6-mer frequency, TF over GST control)
- binding signal (ETV7): 1.1 fold enrichment (6-mer frequency, TF over GST control)
- binding signal (ETV3): 1.12 fold enrichment (6-mer frequency, TF over GST control)
- binding signal (ETV6): 1.1 fold enrichment (6-mer frequency, TF over GST control)
